hcDAF-12 act: activates DAF-12 receptor from parasite H. contortus | HEK293 hcDAF-12 lit1-tk-luc reporter, luminescence; 0% DMSO, 100% Δ7-dafachronic acid | activation, % at 6.8 µM | hit rate 1.4% among 370,000;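 active means activation above the mean of all tested compounds plus 3 SD, cut at about 5.5% in these data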;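 further: 100% = response to 3 µM Δ7-dafachronic acid high control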
SMARCA2 activ: increases SMARCA2 function in MMTV reporter cells; MG213 cells, MMTV-luciferase reporter, dexamethasone, overnight; activation, % at 9.1 µM; hit rate 1% among 370,000; AID 652017; in the data active means activation above about 7.8%;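 further: 0% = vehicle wells and 100% = reference activator wells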
DAX1 inh-1: blocks DAX1 repression of SF-1 activated StAR promoter. HEK293T StAR-luciferase reporter, SF-1/DAX-1 repression relief. inhibition, % at 6.8 µM. hit rate 1.1% among 370,000. AID 652010;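 active means inhibition above the mean over all tested compounds plus 3 SD, cut at about 3.6% in these data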;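 further: 0% = DAX-1 cells with DMSO and 100% = cells lacking DAX-1 with DMSO; higher inhibition means more luminescence from relief of DAX-1 repression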
ssDAF-12 act: activates DAF-12 receptor from parasite S. stercoralis. HEK293 ssDAF-12/GRIP1 lit1-tk-luc reporter, luminescence; % of 3 µM dafachronic acid response. activation, % at 6.8 µM. hit rate 1% among 370,000;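 active means activation above the mean over all tested compounds plus 3 SD, cut at about 0.9% in these data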;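 further: 0% = DMSO-only wells and 100% = 3 µM delta7-dafachronic acid wells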
DAX1 inh-2: inhibits human nuclear receptor DAX1. inhibition, % at 6.75 µM. P51843. AID 504766. HEK293 Gal4-DAX1 luciferase reporter, luminescence. hit rate 0.99% among 340,000;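 active means inhibition above the mean over all tested compounds plus 3 SD, cut at about 4.2% in these data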;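 further: 0% = DAX1-transfected cells with DMSO and 100% = empty-vector control cells with DMSO; inhibition shows as a rise in luminescence from relieved DAX1 repression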
Target sequence (P51843 207-470 limits assumed): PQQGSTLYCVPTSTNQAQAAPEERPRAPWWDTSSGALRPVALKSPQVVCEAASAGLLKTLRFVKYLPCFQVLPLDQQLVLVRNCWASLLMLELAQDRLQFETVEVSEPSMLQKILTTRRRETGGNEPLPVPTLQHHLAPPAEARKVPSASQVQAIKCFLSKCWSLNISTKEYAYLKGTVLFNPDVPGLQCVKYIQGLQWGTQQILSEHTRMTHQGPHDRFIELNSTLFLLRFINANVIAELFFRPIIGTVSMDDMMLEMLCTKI
hgDAF-12 ag: activates the H. glycines DAF-12 receptor ligand-binding domain. hit rate 1.8% among 370,000. HEK293 GAL4-hgDAF12 UAS-luciferase reporter, agonist luminescence; normalized to butyrate control. AID 687014. activation, % at 6.8 µM;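 active means activation above a cutoff set at the mean of all screened compounds plus 3 SD, cut at about 10% in these data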;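 further: 0% = DMSO wells and 100% = sodium butyrate wells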
Starred values were filed as active, the others as inactive; . = not tested or not shown. Hits are enriched below; roughly 4.8% of the tested compounds scored in any of these assays.

SMILES | hcDAF-12 act | SMARCA2 activ | DAX1 inh-1 | ssDAF-12 act | DAX1 inh-2 | hgDAF-12 ag
COc1ccc(-n2nnc3c(SCC(=O)N4CCCc5ccccc54)ncnc32)cc1 | -2 | -2 | 1 | -1 | 6.3* | -4
Cc1cc(O)c(C2=Nc3ccccc3SC(c3ccc(Cl)cc3)C2)c(=O)o1 (configuration not stated) | 6.1* | 0 | 0 | 0 | 2 | 6
NC(=O)c1ccc(NC(=O)CSC2=Nc3ccccc3C3CC=NN23)cc1 (configuration not stated) | . | . | . | . | 0 | .
CC(=O)Nc1ccc(NC(=O)C2C3CCC(C3)C2C(=O)O)cc1 (configuration not stated) | 2 | 3 | 0 | 0 | 1 | 2
CCC(C)[C@H](NC(=O)C1CC(=O)N(c2ccc(OC)cc2)C1)C(=O)NC1CCCC1 (some centres not stated) | 0 | 8.0* | 0 | -1 | 0 | 0
O=[N+]([O-])c1ccc(/C=N/NC(=S)Nc2ccccc2C(F)(F)F)o1 | 0 | -1 | -1 | -1 | 4.2* | -1
O=C(O)c1cccc(NC2=C(Cl)C(=O)c3ccccc3C2=O)c1 | 3 | 6 | 1 | -1 | -1 | 3
O=C(Nc1ncc(Br)s1)C1CCCN1S(=O)(=O)c1cccc2cccnc12 (configuration not stated) | -1 | -2 | 0 | -1 | 3 | 4
CCOC(=O)[C@]12CCCC=C1N(Cc1cccc3ccccc13)C(=O)[C@H](CC(=O)NCc1cccc3ccccc13)C2 | 1 | -6 | -1 | 0 | . | 1
C[C@H](CO)N1C[C@H](C)[C@H](CN(C)C(=O)Cc2ccncc2)Oc2ncc(Br)cc2C1=O | -2 | 0 | 3.8* | -2 | 1 | -4
OCCOCCNc1ncnc2c1cnn2-c1ccccc1 | 0 | 7.8* | 1 | 0 | 0 | 8
Clc1ccc2nc3ccccc3cc2c1 | 3 | 2 | 0 | 0 | 0 | 4
Cc1ccc(N(Cc2cc3ccc(C)cc3[nH]c2=O)C(=O)c2ccco2)c(C)c1 | 0 | -3 | -1 | -1 | 2 | -1
OCC1CCCN(C(=S)Nc2ccc(Nc3ccccc3)cc2)C1 (configuration not stated) | 3 | 3 | 2 | 0 | 5.7* | 16*
O=C(CSc1nnc(-c2ccncc2)n1Cc1ccco1)Nc1ccccc1F | -2 | -3 | -1 | -2 | 6.2* | -2
O=C(N/N=C/c1ccccc1OC(=O)c1ccc2c(c1)OCO2)c1cccc(F)c1 | -1 | 5 | 0 | -1 | 2 | 5
C[C@@H]1CCCCO[C@@H](CN(C)CC2CCCCC2)[C@@H](C)CN([C@H](C)CO)C(=O)c2cc(NS(=O)(=O)c3ccc(Cl)cc3)ccc2O1 | 1 | -7 | 0 | 0 | 0 | -4
CCOC(=O)CSc1nc2cc(OCC)ccc2cc1C#N | 2 | 7 | 2 | 0 | 1 | 11*
COc1ccc(NC(=O)CSCC(=O)Nc2sccc2C#N)cc1 | 1 | 0 | 0 | 1.0* | -1 | 1
CCc1nc2ccc(C(=O)Nc3cccc(NS(C)(=O)=O)c3)cn2c1N(CC)CCOC | -2 | 0 | -1 | -1 | . | -1
O=C1NC(=S)S/C1=C\c1cc(Cl)ccc1Cl | 2 | -4 | 3.7* | -1 | 2 | 3
CCn1cc(Br)c(C(=O)Nc2ccc(Cl)cc2Cl)n1 | 1 | -3 | 0 | 1.0* | 0 | 1
CC(=O)Nc1ccc(-n2c(=O)c3ccccc3c3ccccc3c2=O)cc1 | -1 | -2 | -1 | -1 | 0 | -2
CCOC(=O)c1ccc(NC(=O)NCc2ccn(CC)n2)cc1 | 0 | -2 | 0 | 0 | 1 | 0
Cc1cc(C)c(S(=O)(=O)n2ccc3ccccc32)c(C)c1 | -1 | -2 | 1 | 1.7* | 0 | 1
SMILES | hcDAF-12 act | SMARCA2 activ | DAX1 inh-1 | ssDAF-12 act | DAX1 inh-2 | hgDAF-12 ag
COc1ccc(-c2cc(C(=O)Nc3cccc(Cl)c3)no2)cc1 | 2 | 5 | 0 | -1 | 4.2* | 8
NC(Cc1ccc2nsnc2c1)C(=O)O (configuration not stated) | -1 | -2 | 0 | 2.9* | 2 | -1
O=c1c2c3c(sc2nc2n1CCCCC2)C(O)CCC3 (configuration not stated) | 2 | 1 | 4 | -1 | 1 | 11*
COc1ccc(CN(C)C[C@@H]2OCCCC[C@H](C)Oc3ccc(NC(=O)Cc4ccccc4)cc3C(=O)N([C@@H](C)CO)C[C@@H]2C)cc1 | 0 | -3 | 0 | -1 | 0 | -1
Clc1cc(Cl)c2nc(N3CCCC3)sc2c1 | 2 | -6 | 3 | 0 | 1 | 11*
C[C@@H]1CN([C@H](C)CO)C(=O)c2cc(NC(=O)Cc3cn(C)c4ccccc34)ccc2O[C@H]1CN(C)C(=O)Nc1ccc2c(c1)OCO2 | 6.2* | -1 | 0 | -1 | 0 | 3
Cc1ccc(NC(=S)N2CCC(O)CC2)c(C)c1 | -2 | -3 | -1 | -1 | 0 | 1
C[C@H]1CN([C@@H](C)CO)C(=O)c2cc(NC(=O)Cc3ccccc3)ccc2O[C@H]1CN(C)Cc1ccccc1 | -1 | 1 | 1 | -1 | 2 | -1
O=C(NC1CCCCC1)C(C1CC1)n1c(=O)c(-c2ccco2)nc2ccccc21 (configuration not stated) | 0 | -4 | 0 | 1.9* | . | -3
COc1ccc(-c2cc(=O)oc3cc(OCC(=O)NCc4ccccn4)ccc23)cc1 | 4 | 0 | 0 | -1 | 5.7* | -1
O=C(NCc1cccnc1)Nc1cc(Cl)cc(Cl)c1 | 0 | 1 | 2 | 0 | 1 | 3
O=C1/C(=C/c2cccc(Cl)c2)CSc2sccc21 | -1 | -4 | 0 | -2 | -1 | 0
CCNC(=S)/C(=C(/[O-])c1ccc([N+](=O)[O-])cc1)[n+]1ccccc1 | 0 | -2 | 1 | -2 | 2 | 0
CCOc1ccccc1NC(=O)c1cc(C(=O)c2cc(Br)ccc2O)coc1=N | -1 | 2 | -1 | -1 | 1 | 0
Nc1nc2n(n1)C(=O)CC(c1ccccc1)N2 (configuration not stated) | -1 | -1 | 3.7* | -2 | 0 | -6
COC(=O)[C@H]1C[C@H](OC(=O)NCC2CCCCC2)[C@@]2(O)CN(S(=O)(=O)c3ccc(C)cc3)CC2[C@H]1C(=O)OC (some centres not stated) | 2 | -2 | 2 | 0 | 2 | 5
COC(=O)c1[nH]c2ccc(C)cc2c1NC(=O)NC1CCCCC1 | 0 | 4 | 0 | -2 | 1 | 1
Cc1ccc(SCCSc2nc(C)cc(=O)[nH]2)cc1 | 1 | 6 | 0 | 0 | 5.0* | 3
CCOCCn1c(SCc2ccccc2)nc2c1c(=O)[nH]c(=O)n2C | -2 | -1 | 0 | -1 | -1 | -1
Clc1ccc(Oc2nc3ccccc3n3cccc23)cc1 | 0 | -1 | 0 | -1 | 0 | 0
CSc1nc2ccc(NC(=O)c3ccc(=O)n(C)n3)cc2s1 | 4 | -1 | 1 | 0 | -1 | 4

Screening results from PubChem BioAssay.
